# High-throughput results from PubChem.
# PME-1 inh: PME-1 (human) inhibition. hit rate 0.53% among 320,000. inhibition, % at 5.9 µM. Q9Y570. recombinant PME-1, FP-Rh probe fluorescence polarization;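 active means inhibition above the campaign mean of all compounds plus 3 SD, cut at about 26% in these data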;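 further: competitive labeling of PME-1 active site by serine hydrolase directed probe; 0% = PME-1 with DMSO and 100% = wells lacking PME-1 enzyme; inhibitors block probe labeling so polarization falls and inhibition rises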
# Target sequence (Q9Y570 whole entry, looked up): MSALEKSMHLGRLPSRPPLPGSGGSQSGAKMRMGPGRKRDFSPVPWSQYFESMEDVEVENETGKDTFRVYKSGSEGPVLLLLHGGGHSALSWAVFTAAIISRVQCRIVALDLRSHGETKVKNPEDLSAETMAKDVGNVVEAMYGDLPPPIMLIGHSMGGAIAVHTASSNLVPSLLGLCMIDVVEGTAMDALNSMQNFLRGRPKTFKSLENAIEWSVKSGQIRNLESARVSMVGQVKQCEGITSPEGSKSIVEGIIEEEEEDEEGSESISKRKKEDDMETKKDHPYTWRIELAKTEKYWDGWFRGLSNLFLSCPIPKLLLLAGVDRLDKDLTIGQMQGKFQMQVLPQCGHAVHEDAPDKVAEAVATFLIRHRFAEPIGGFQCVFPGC
# LYPLA1 inh: LYPLA1 (human) inhibition in PME1 counter-screen. inhibition, % at 5.9 µM. O75608. hit rate 0.16% among 320,000. recombinant LYPLA1, FP-Rh probe fluorescence polarization;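 active means inhibition above the mean of all tested compounds plus 3 SD, set per campaign, cut at about 14% in these data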;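 further: inhibitors block serine hydrolase probe labeling of LYPLA1 so polarization falls; 0% = enzyme with DMSO and 100% = wells lacking LYPLA1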
# Fam108B counter: counter-screen for RBBP9 inhibitors: inhibitors of mouse Fam108B | hit rate 0.33% among 300,000 | recombinant Fam108B, FP-Rh probe fluorescence polarization | inhibition, % at 9.51 µM | AID 1947;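 active means inhibition above the screen mean inhibition plus 3 SD, computed separately per campaign, cut at about 18% in these data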;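 further: inhibitors lower polarization as less probe binds the enzyme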
# GSTO1 inh: counter-screen for RBBP9 inhibitors: inhibitors of human GSTO1. AID 1974. P78417. hit rate 1.1% among 300,000. recombinant GSTO1, activity-based probe fluorescence polarization. inhibition, % at 5.96 µM;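 active means inhibition above the campaign mean inhibition plus 3 SD, cut at about 35% in these data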;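 further: 0% = GSTO1-1 with DMSO and 100% = wells lacking GSTO1-1 enzyme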
# LYPLA2 inh: LYPLA2 (human) inhibition in PME1 counter-screen | O95372 | recombinant LYPLA2, FP-Rh probe fluorescence polarization | inhibition, % at 5.9 µM | hit rate 0.38% among 320,000 | AID 2177;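 active means inhibition above the screen-wide mean plus 3 SD, limit set per campaign, cut at about 26% in these data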;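 further: 0% = LYPLA2 with DMSO and 100% = wells lacking LYPLA2 enzyme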
# Target sequence (O95372 whole entry, looked up): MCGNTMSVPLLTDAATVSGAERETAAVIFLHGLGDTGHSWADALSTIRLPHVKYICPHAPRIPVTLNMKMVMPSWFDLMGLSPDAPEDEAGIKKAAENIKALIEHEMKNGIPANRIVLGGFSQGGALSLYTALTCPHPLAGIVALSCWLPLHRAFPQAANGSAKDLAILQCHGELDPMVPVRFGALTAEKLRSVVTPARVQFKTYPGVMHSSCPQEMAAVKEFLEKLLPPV
# PAD4 inh: PAD4 (human) enzyme inhibition | hit rate 0.41% among 330,000 | AID 485272 | inhibition, % at 6.36 µM | recombinant PAD4, RCA probe fluorescence polarization | Q9UM07;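 active means percent inhibition above a cutoff equal to the mean of all tested compounds plus 3 SD, cut at about 15% in these data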;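 further: 0% = PAD4 with RCA probe and DMSO and 100% = probe without PAD4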
# Fam108b inh conf: Fam108b (mouse) hydrolase inhibition, confirmation assay. AID 1978. inhibition, % at 9.51 µM. hit rate 44% among 930. recombinant Fam108b, FP-Rh probe fluorescence polarization. shares compounds with Fam108B counter;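 active means inhibition above a limit from the primary screen, the mean over all compounds plus 3 SD, cut at about 19% in these data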;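 further: 0% = median of active Fam108b wells and 100% = catalytically dead S170A mutant; inhibitors free the probe so polarization falls as inhibition rises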
# Fam108b inh: mouse ABHD17B inhibition. hit rate 44% among 260. inhibition, % at 20 µM. recombinant Fam108b, gel-based ABPP, fluorophosphonate probe. AID 588649. shares compounds with Fam108B counter; in the data active means inhibition above about 40%
# Active calls of the source: *; / = no result given. In the library only some 1.8% were active in any assay of this set; here they are far more common.
SMILES,PME-1 inh,LYPLA1 inh,Fam108B counter,GSTO1 inh,LYPLA2 inh,PAD4 inh,Fam108b inh conf,others
O=C(CCCCl)NC1=NN(c2ccccc2)C(=O)C1,1.1,-0.4,1.1,19.4,4.1,-9.5,/,
Nc1nonc1N/N=C/c1c(O)ccc2ccccc12,29.7*,-28.7,23.7*,-20.8,-38.7,0.9,6.5,
Oc1c(Br)cc(Br)cc1/C=N/NC(=S)N[C@H]1CC2C=CC1C2 (some centres undefined),25.6,-0.6,18.4*,-11.1,15.1,-2.5,8.3,
O=C(N/N=C\c1c(O)ccc2ccccc12)c1ccc(O)cc1,19.3,-15.3,23.2*,-2.5,-26.4,2.3,-1.0,
N#C/C(=C(/O)c1cc2ccccc2o1)c1nc2ccccc2s1,8.8,-0.2,21.9*,-10.2,-1.5,-2.6,21.0*,
O=C(OCC(=O)N1CCCC1)c1ccccc1C(=O)c1ccccc1,3.0,0.7,/,/,-3.0,-4.8,/,
Cc1nn(-c2ccc(Br)cc2)c(=O)c2ccccc12,93.2*,1.8,88.4*,34.3,8.4,-5.0,-11.5,
O=C(O)C1=C[C@@H](c2csc3ccccc23)C[C@@H](OCc2ccc(CO)cc2)O1,1.2,-1.0,3.8,10.5,-1.1,-0.6,/,
O=C(O)C1=C[C@H](c2csc3ccccc23)C[C@H](OCc2ccc(CO)cc2)O1,-3.3,3.6,31.5*,1.0,4.7,-2.4,-5.3,
CCC(NC(=O)C1CCCC1)c1ccccc1 (centres undefined),-5.6,-2.3,-1.1,0.1,-2.1,-2.9,/,
CN(C)c1ccc(NC(=O)c2cccc(C(=O)Nc3ccc(N(C)C)cc3)n2)cc1,-17.6,7.2,21.0*,10.7,2.0,3.2,32.1*,Fam108b inh=35.0
COc1cc(/C=N/NC(=O)c2ccc(CSc3nc4ccccc4[nH]3)cc2)ccc1O,-32.5,-30.7,23.7*,-48.7,-27.4,-5.8,2.2,
O=C(O)c1cc(-c2ccc(-c3ccc(F)cc3)o2)nc2ccccc12,1.5,-2.2,5.4,-8.0,-1.5,-11.1,/,
O=[N+]([O-])c1ccc(NN=Cc2cccc(O)c2O)cc1,/,/,/,/,/,/,/,Fam108b inh=40.0*
Oc1cccc(NC(=S)N=Nc2c(O)[nH]c3ccc(Br)cc23)c1,32.6*,-6.6,23.7*,-40.3,1.0,-0.5,7.6,
Cc1ccc(NC(=O)CC(=O)c2ccc([N+](=O)[O-])cc2)cc1S(=O)(=O)Nc1cccc(Cl)c1,8.6,-7.3,25.1*,-43.8,-10.5,-0.5,14.5,
C/C(=N\OCc1nc2ccccc2c(=O)n1/N=C/c1cc([N+](=O)[O-])ccc1O)c1ccccc1,0.4,-13.3,19.1*,-3.3,-17.6,-5.4,-9.5,
C/C(=N\OCc1nc2ccccc2c(=O)n1/N=C/c1cc(C)cc([N+](=O)[O-])c1O)c1ccccc1,-4.9,-15.0,24.0*,32.3,-17.2,2.0,17.1,
Cc1c(Br)c(O)c(Br)c2sc(=O)oc12,18.2,-6.4,28.8*,73.7*,-0.2,-1.3,0.9,
COc1cc2c(cc1OC)CN(c1ccc(C(N)=O)cc1[N+](=O)[O-])CC2,0.6,-2.6,7.4,6.1,7.1,1.0,/,
Oc1ccc(-c2csc(Nc3ncccn3)n2)c(O)c1,0.1,-0.2,0.1,20.9,-6.6,-3.9,/,
COc1ccc(/C=C2/SC(=S)N(CCCC(=O)Nc3cccc(O)c3)C2=O)cc1,-19.6,-25.6,-6.5,-10.8,-36.3,-0.3,/,
O=[N+]([O-])c1cccc(N/N=C/c2cccc(O)c2O)c1,41.1*,-8.2,26.2*,34.8*,-3.1,-1.0,11.4,
CCCCCCCCCCCCCCCC[N+](C)(C)CCN(Cc1ccc(OC)cc1)c1ncccn1,5.6,-1.3,21.9*,3.8,6.9,8.2,22.4*,
O=S(=O)(Cc1ccccc1)N(O)c1ccccc1,-10.5,-1.3,-0.2,6.8,1.0,-1.7,/,
SMILES,PME-1 inh,LYPLA1 inh,Fam108B counter,GSTO1 inh,LYPLA2 inh,PAD4 inh,Fam108b inh conf,others
Nc1cc(Cl)nc(N/N=C/c2c(O)ccc3ccccc23)n1,31.7*,3.2,28.1*,15.8,-3.3,-2.0,2.3,
CCN(CC)S(=O)(=O)c1cc(NC(=O)CNc2cccc(S(=O)(=O)N3CCOCC3)c2)ccc1C,-1.5,-1.4,0.8,7.8,-1.7,-0.5,/,
O=[N+]([O-])c1ccc(NN=Cc2ccccc2O)cc1,/,/,/,/,/,/,/,Fam108b inh=90.0*
CCCCn1c(N)c(N(CC(C)C)C(=O)CCCc2cccs2)c(=O)[nH]c1=O,1.4,2.8,6.8,1.9,7.3,1.9,/,
COc1ccc(/C=N/Nc2nc(N)cc(Cl)n2)cc1OC,2.6,4.5,1.8,-1.7,2.1,-2.1,/,
CCOc1ccc(N=Nc2c(=O)[nH]n3c(=O)cc(C)[nH]c23)cc1,4.9,1.6,-2.4,11.3,5.8,-5.6,/,
O=C(c1c(F)c(F)c(F)c(F)c1F)N1CCN(Cc2ccc3c(c2)OCO3)CC1,-4.1,-1.4,1.4,7.6,-1.2,2.5,/,
COc1ccc(C(=O)/C=C/Nc2ccc(S(=O)(=O)Nc3cccc(C(C)=O)c3)cc2)cc1,43.3*,-18.8,33.8*,-5.2,8.7,-6.3,20.0*,
O=c1oc(-c2ccccc2Cl)nc2ccsc12,2.1,-5.3,34.0*,-23.0,-1.7,5.1,32.1*,Fam108b inh=85.0*
Cc1ccccc1NC(=O)Nc1ccccc1C(=O)NCc1ccccc1,-2.6,-0.7,-6.9,-1.8,2.7,0.1,/,
Cc1[nH][nH]c(=O)c1C(c1ccc(O)c(Br)c1)c1c(C)[nH][nH]c1=O,3.1,-3.9,1.3,25.5,-9.0,-6.1,/,
COc1ccc(/C=C2\SC(=S)N(CC(=O)OCC(=O)Nc3cc(Cl)cc(Cl)c3)C2=O)cc1,1.9,-5.2,26.6*,-2.1,-2.7,4.7,77.8*,Fam108b inh=85.0*
O=C(C#Cc1ccccc1)c1ccco1,-1.7,3.1,-1.6,6.5,7.4,4.7,/,
O=C(O)c1ccc(NC(=O)c2cccc(C(=O)Nc3ccc(C(=O)O)cc3)n2)cc1,21.6,1.4,20.7*,-31.0,18.8,4.9,13.3,
N#Cc1cc(C#N)c(SCC(=O)N2CC(=O)Nc3ccccc32)nc1N,16.5,-5.0,/,/,-5.4,-2.8,/,
Oc1ccc(C=NNc2ccnc3cc(Cl)ccc23)c(O)c1O,/,/,/,/,/,/,/,Fam108b inh=80.0*
CCOC(=O)c1c(C)[nH]c(C2=NNC(=Nc3ccccc3OC)SC2)c1C,21.6,-7.7,3.7,-9.2,-7.1,-17.0,/,
N#CC1=C(N)SC(N)=C(C#N)C1c1ccoc1,-6.9,-5.7,25.6*,23.5,-4.9,13.0,-25.5,
COc1ccc2[nH]c3c(N4CCc5ccccc5C4)ncnc3c2c1,29.8*,-2.1,18.9*,9.4,16.6,4.1,-5.3,
CN(c1ccccc1)S(=O)(=O)c1ccc(NC(=O)c2nc(S(C)(=O)=O)ncc2Cl)cc1,47.0*,-12.6,32.0*,-27.0,-3.2,-6.7,23.7*,
